Laboratory results as given in PubChem BioAssay (Tox21).
Values joined by “and” are separate entries in the source; they are usually repeats but may differ in a detail not shown here. Equal values may be shown once. Inconclusive results are not listed. Active and inactive are the calls of the source. Unless noted, calls follow the shape of the dose curve; as a rule, active = well fitted curve in the direction sought with a large enough effect in the repeat runs; inconclusive = weak or mixed curves; inactive = no such curve, though single readings can be large; an effect the other way counts as inactive or inconclusive.

Legend:
[1] = qHTS assay to identify small molecule antagonists of the glucocorticoid receptor (GR) signaling pathway - cell viability counter screen (AID 720693); also: % is scaled to controls: 0 for no effect and ±100 for the full control effect; nearly all actives have a fitted effect of over 55% in size
[2] = qHTS assay for identifying genotoxic compounds that show differential cytotoxicity against isogenic chicken DT40 cell lines with known DNA damage response pathways - Rev3 mutant cell line (AID 743014); also: potency is read from the fitted curve at half-maximal effect; nearly all actives have a fitted effect of over 55% in size
[3] = qHTS assay for identifying genotoxic compounds that show differential cytotoxicity against isogenic chicken DT40 cell lines with known DNA damage response pathways - Rad54/Ku70 mutant cell line (AID 743015); also: nearly all actives have a fitted effect of over 60% in size; also: potency is read from the fitted curve at half-maximal effect
[4] = qHTS assay to identify small molecule antagonists of the androgen receptor (AR) signaling pathway using the MDA cell line - cell viability counter screen (AID 743041; also: % is scaled to controls: 0 for no effect and ±100 for the full control effect; nearly all actives have a fitted effect of over 45% in size)
Method in brief: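 R1881-driven MDA-kb2 AR-luc cells, 3,000/well, were dosed with library compounds for 16 h; cell health came from CellTiter-Fluor fluorescence in the reporter wells.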

[5] = qHTS assay to identify small molecule antagonists of the thyroid receptor (TR) signaling pathway - cell viability counter screen (AID 743064); also: % is scaled to controls: 0 for no effect and ±100 for the full control effect; nearly all actives have a fitted effect of over 50% in size
Method in brief: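 Counter screen for cytotoxicity: compound plus T3 (1 nM final) on GH3.TRE-Luc cells, 23.5 h at 37 °C, then fluorescence viability readout with CellTiter-Fluor.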

[6] = qHTS assay to identify small molecule antagonists of the thyroid receptor (TR) signaling pathway (AID 743065); also: % is scaled to controls: 0 for no effect and ±100 for the full control effect; nearly all actives have a fitted effect of over 55% in size
Method in brief: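 Antagonism measured as loss of luciferase signal in GH3 cells stably carrying a TRE-luciferase reporter, co-treated with compound and T3 (1 nM final) for 23.5 h at 37 C. Viability was read in the same well by CellTiter-Fluor.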

[7] = test system: thyroid hormone receptor (rat, GH3 cells); assay: qHTS assay to identify small molecule agonists of the thyroid receptor (TR) signaling pathway (AID 743066; calls by dose curve; also: % is scaled to controls: 0 for no effect and ±100 for the full control effect)
[8] = biological target: Estrogen receptor (Homo sapiens) (UniProt P03372); assay: qHTS assay to identify small molecule antagonists of the estrogen receptor alpha (ER-alpha) signaling pathway (AID 743069; active = well fitted curve in the direction sought with a large enough effect in the signal ratio in the repeat runs, not every such curve was filed as active; the % refers to the signal ratio; also: % is scaled to controls: 0 for no effect and ±100 for the full control effect)
Method in brief: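 Compound effects are measured against 17beta-estradiol stimulation in HEK293 cells with a UAS-controlled beta-lactamase reporter for ER-alpha. Exposure lasts 18 hr at 37C; LiveBLAzer B/G FRET substrate follows for 2 hr at room temperature.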

[9] = qHTS assay to identify small molecule antagonists of the estrogen receptor alpha (ER-alpha) signaling pathway - cell viability counter screen (AID 743074; calls by dose curve;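 also: HEK293 cells carrying ER-alpha-UAS-bla reporter stimulated with 17beta-estradiol; % is scaled to controls: 0 for no effect and ±100 for the full control effect; nearly all actives have a fitted effect of over 45% in size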)
[10] = biological target: Estrogen receptor (Homo sapiens) (UniProt P03372); assay: qHTS assay to identify small molecule agonists of the estrogen receptor alpha (ER-alpha) signaling pathway (AID 743075; calls by dose curve; also: potency is read from the fitted curve at half-maximal effect; as to activation: % is scaled to controls: 0 for no effect and ±100 for the full control effect)
[11] = biological target: Estrogen receptor (Homo sapiens) (UniProt P03372); assay: qHTS assay to identify small molecule agonists of the estrogen receptor alpha (ER-alpha) signaling pathway using the BG1 cell line (AID 743079); details: BG1Luc4E2 cells, ERE-luciferase agonist, 22 h; also: nearly all actives have a fitted effect of over 20% in size; also: potency is read from the fitted curve at half-maximal effect
[12] = qHTS assay to identify small molecule antagonists of the estrogen receptor alpha (ER-alpha) signaling pathway using the BG1 cell line (AID 743080; calls by dose curve;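 also: BG1 cells stimulated with 17beta-estradiol alongside compound; % is scaled to controls: 0 for no effect and ±100 for the full control effect; nearly all actives have a fitted effect of over 25% in size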)
Method in brief: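 BG1-Luc-4E2 cells (endogenous full-length ER-alpha, 4xERE luciferase) hormone-starved 5 days in charcoal-stripped FBS, plated 4,000/well for 24 h, then compound plus 17beta-estradiol for 21.5 h at 37 C; ONE-Glo luminescence read.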

[13] = qHTS assay to identify small molecule antagonists of the estrogen receptor alpha (ER-alpha) signaling pathway using the BG1 cell line - cell viability counter screen (AID 743081);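 also: compound given together with 17beta-estradiol as the ER stimulus; % is scaled to controls: 0 for no effect and ±100 for the full control effect; nearly all actives have a fitted effect of over 45% in size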
[14] = biological target: Aromatase (Homo sapiens) (UniProt P11511); assay: qHTS assay to identify aromatase inhibitors (AID 743083); also: % is scaled to controls: 0 for no effect and ±100 for the full control effect; nearly all actives have a fitted effect of over 55% in size
[15] = qHTS assay to identify small molecule antagonists of the androgen receptor (AR) signaling pathway - cell viability counter screen (AID 743033; also: % is scaled to controls: 0 for no effect and ±100 for the full control effect; nearly all actives have a fitted effect of over 45% in size)
[16] = qHTS assay for identifying genotoxic compounds that show differential cytotoxicity against isogenic chicken DT40 cell lines with known DNA damage response pathways - wild type cell line (AID 743012); also: nearly all actives have a fitted effect of over 60% in size; also: potency is read from the fitted curve at half-maximal effect
Method in brief: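 Wild type DT40, 300 cells/well, ~0.5 h settle at 37 C/5% CO2; compounds in DMSO added by pintool; 40 h at 37 C/5% CO2; CellTiter-Glo, 30 min RT; luminescence.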

[17] = biological target: Androgen receptor (Homo sapiens) (UniProt P10275); assay: qHTS assay to identify small molecule agonists of the androgen receptor (AR) signaling pathway (AID 743036; active = well fitted activation curve with a large enough effect in the signal ratio in the repeat runs, with a control signal flat, not every such curve was filed as active; the % refers to the signal ratio; also: % is scaled to controls: 0 for no effect and ±100 for the full control effect)
Method in brief: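 In this Tox21 qHTS, 2,000 HEK293 AR-bla cells per well were incubated with compounds for 16 h at 37C and 5% CO2. Fluorescence intensity was recorded 2 h after adding LiveBLAzer B/G FRET substrate at room temperature.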

[18] = biological target: Androgen receptor (Homo sapiens) (UniProt P10275); assay: qHTS assay to identify small molecule agonists of the androgen receptor (AR) signaling pathway using the MDA cell line (AID 743040; also: % is scaled to controls: 0 for no effect and ±100 for the full control effect; nearly all actives have a fitted effect of over 20% in size)
Method in brief: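 After a 5 h incubation at 37C and 0% CO2, MDA-kb2 reporter cells were dosed with compounds in DMSO and kept 16 h under the same conditions. Luciferase activity was then read as luminescence with ONE-Glo.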

Chain of Aromatase (Homo sapiens) (P11511 whole entry, looked up): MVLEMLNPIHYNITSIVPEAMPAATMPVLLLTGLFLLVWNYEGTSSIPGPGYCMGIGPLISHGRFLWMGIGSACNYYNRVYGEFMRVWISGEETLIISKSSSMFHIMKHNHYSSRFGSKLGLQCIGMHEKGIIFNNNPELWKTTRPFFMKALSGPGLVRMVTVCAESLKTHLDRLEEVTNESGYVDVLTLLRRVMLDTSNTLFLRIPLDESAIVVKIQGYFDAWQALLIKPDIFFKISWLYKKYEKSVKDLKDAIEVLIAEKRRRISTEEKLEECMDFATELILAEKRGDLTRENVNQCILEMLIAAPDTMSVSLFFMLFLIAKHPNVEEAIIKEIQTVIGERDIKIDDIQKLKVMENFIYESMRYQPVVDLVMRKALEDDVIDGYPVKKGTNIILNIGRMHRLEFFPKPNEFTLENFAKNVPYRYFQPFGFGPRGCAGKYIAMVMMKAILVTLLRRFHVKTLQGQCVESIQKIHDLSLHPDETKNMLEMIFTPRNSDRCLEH
Chain of Estrogen receptor (Homo sapiens) (P03372 whole entry, looked up): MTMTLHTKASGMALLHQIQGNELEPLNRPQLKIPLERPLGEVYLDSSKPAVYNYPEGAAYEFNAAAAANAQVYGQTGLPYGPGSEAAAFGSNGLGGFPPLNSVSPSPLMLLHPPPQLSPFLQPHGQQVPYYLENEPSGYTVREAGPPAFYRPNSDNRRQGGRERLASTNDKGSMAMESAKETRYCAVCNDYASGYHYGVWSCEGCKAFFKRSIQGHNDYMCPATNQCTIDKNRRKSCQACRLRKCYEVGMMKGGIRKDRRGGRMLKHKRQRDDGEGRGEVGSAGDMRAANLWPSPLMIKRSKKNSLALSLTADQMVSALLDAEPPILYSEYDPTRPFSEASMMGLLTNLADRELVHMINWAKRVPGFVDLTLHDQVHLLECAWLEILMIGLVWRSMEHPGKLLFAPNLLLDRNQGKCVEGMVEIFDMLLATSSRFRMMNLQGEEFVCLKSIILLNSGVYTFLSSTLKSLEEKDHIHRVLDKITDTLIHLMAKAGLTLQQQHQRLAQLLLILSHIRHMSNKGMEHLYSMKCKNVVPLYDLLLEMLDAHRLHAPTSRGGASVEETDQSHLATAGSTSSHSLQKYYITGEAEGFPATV
Chain of Androgen receptor (Homo sapiens) (P10275 whole entry, looked up): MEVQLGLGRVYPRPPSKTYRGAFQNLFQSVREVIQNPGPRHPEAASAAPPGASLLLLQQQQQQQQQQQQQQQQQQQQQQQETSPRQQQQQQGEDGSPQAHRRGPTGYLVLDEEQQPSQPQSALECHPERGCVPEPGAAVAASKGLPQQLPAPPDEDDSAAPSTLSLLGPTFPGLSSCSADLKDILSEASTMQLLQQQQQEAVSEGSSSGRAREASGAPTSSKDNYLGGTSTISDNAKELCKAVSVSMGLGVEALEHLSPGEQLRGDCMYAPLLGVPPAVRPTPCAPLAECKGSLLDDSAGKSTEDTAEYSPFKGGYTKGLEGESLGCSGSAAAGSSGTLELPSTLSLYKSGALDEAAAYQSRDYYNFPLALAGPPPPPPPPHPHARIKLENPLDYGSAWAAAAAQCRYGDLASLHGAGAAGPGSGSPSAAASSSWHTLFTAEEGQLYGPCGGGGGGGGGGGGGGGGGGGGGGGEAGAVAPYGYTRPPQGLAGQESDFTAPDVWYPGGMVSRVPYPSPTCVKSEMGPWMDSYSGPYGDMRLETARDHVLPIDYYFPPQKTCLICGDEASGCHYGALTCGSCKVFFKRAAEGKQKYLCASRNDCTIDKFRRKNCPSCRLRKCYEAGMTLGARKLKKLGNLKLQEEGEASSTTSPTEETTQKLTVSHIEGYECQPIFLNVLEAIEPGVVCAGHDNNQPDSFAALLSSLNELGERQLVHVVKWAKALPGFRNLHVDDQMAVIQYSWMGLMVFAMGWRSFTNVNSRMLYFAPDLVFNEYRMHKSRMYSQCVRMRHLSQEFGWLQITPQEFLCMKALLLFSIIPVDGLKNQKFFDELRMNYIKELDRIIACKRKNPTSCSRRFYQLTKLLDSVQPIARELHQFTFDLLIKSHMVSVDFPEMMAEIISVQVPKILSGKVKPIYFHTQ

CCC/C(=N\OCC)C1=C(O)CC(CC(C)SCC)CC1=O (stereo not drawn)
inactive: Potency [1] | Potency [4] | Potency [5] | Potency [6] | Potency [7] | Potency [8] | outcome [9] | Potency [10] | activation ([11]; at 95 µM (top of the series)) -1.67% | Potency [12] | Potency [13] | Potency [14]
active: Potency [2] 61.5 µM | Potency [3] 61.5 µM

OC(c1ccc(F)cc1)(c1cncnc1)c1ccccc1Cl (stereo not drawn)
inactive: Potency [1] | Potency [15] | Potency [4] | Potency [5] | Potency [6] | Potency [7] | Potency [8] | outcome [9] | Potency [12] | Potency [13]
active: Potency [2] 30.6 µM | Potency [3] 61.1 µM | Potency [10] 49 µM [activator]

CC1=NNC(=O)N(/N=C/c2cccnc2)C1
inactive: Potency [1] | Potency [16] | Potency [3] | Potency [15] | Potency [4] | Potency [5] | Potency [6] | Potency [7] | outcome [9] | Potency [13] | Potency [14]

CCOP(=S)(OCC)SCSc1ccc(Cl)cc1
active: Potency [11] 26.6 µM and 24.3 µM
inactive: Potency [1] | Potency [16] | Potency [3] | Potency [15] | Potency [4] | Potency [5] | Potency [6] | Potency [7] | Potency [8] | outcome [9] | Potency [10] | Potency [12] | Potency [13] | Potency [14]

C#CCN1C(=O)COc2cc(F)c(N3C(=O)C4=C(CCCC4)C3=O)cc21
active: Potency [16] 61.1 µM
inactive: Potency [1] | Potency [15] | outcome [17] | Potency [18] | Potency [4] | Potency [5] | Potency [7] | Potency [8] | outcome [9] | Potency [10] | activation ([11]; at 70.3 µM (top of the series)) -23.7% | Potency [12] | Potency [13] | Potency [14]
